Data taken from PubChem BioAssay (Tox21).
Results filed as inconclusive are left out. A number with no mark means an inactive call. Activity calls are given as the source filed them. Calls come from the whole dose curve; as a rule, active = well fitted cell-killing curve with a large enough effect in the repeat runs; inconclusive = weak or mixed curves, or effect the other way; inactive = flat fitted curve, though single readings scatter.

assay: qHTS assay to identify small molecule that activate the aryl hydrocarbon receptor (AhR) signaling pathway - cell viability counter screen (AID 743086); conditions: HepG2-AhR-luc viability, CellTiter-Fluor, 24 h; series mostly up to 70.3 µM; viability change, negative = cytotoxic: at the top concentration;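 note: HepG2 liver cells carrying the AhR DRE luciferase reporter; nearly all actives have a fitted effect of over 45% in size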
Excerpt: U.S. Tox21 Program National Center for Advancing Translational Sciences [NCATS] NIH Chemical Genomics Center [NCGC] U.S. Environmental Protection Agency [EPA] National Institutes of Environmental Health Sciences [NIEHS] National Toxicology Program [NTP] U.S. Food and Drug Administration [FDA] Tox21 Assay overview: The Aryl hydrocarbon Receptor (AhR), a member of the family of basic helix-loop-helix transcription factors, is crucial to adaptive responses to environmental changes. AhR mediates cellular responses to environmental pollutants such as aromatic hydrocarbons through induction of phase I and II enzymes but also interacts with other nuclear receptor signaling pathways A cell based HepG2-AhR-luc assay (HG2L7.5c1 cell line, developed by Dr. Michael S. Denison, University of California at Davis) was used to assess the activation of AhR. HepG2 (human hepatocellular carcinoma) cells were stably transfected with an Ah receptor-responsive firefly luciferase reporter gene plasmid containing 20 dioxin responsive elements and luciferase reporter gene. Increased luciferase activity can be used to identify the compounds that induce AhR activation. The cytotoxicity of the compounds screened against the HepG2-AhR-luc cell line was tested in parallel by measuring the cell viability using CellTiter-Fluor assay in the same wells.
Tox21 Assay Protocol Summary: 4000 cells in 5 uL/well were dispensed into white wall/solid bottom 1536-well plates using a Multidrop Combi (Thermo Fisher Scientific Inc., Waltham, MA) dispenser. After the assay plates were incubated at 37C for 5 h, 23 nL of compound or DMSO vehicle was transferred to the assay plates by a pintool station (Kalypsys, San Diego, CA). The plates were incubated at 37C for 24 hr. For cell viability measurement, 1 ul/well of CellTiter-Fluor reagent (Promega, Madison, WI) was added into the assay plates using a Flying Reagent Dispenser (FRD) (Aurora Discovery, CA),and then the assay plates were incubated at 37C for 30 min. The fluorescence intensity in the plates was measured using a ViewLux plate reader (PerkinElmer, Shelton, CT), followed by the addition of 4 uL of ONE-Glo Luciferase Assay reagent (Promega) using an FRD (Aurora Discovery). After the assay plates were incubated at room temperature for 30 min, luminescence intensity was measured using a ViewLux plate reader (Perkin Elmer).
% is set by controls: 0 for no effect and ±100 for the full control effect.

| SMILES | outcome | viability change, negative = cytotoxic |
| --- | --- | --- |
| Cc1ccc(N(C)C)cc1 | inactive |  |
| CCCCCCCCC/C=C/CC1CC(=O)OC1=O (stereo not given) | inactive |  |
| C=CCNC(N)=S | inactive |  |
| O=C(O)CCCC[C@@H]1SC[C@@H]2NC(=O)N[C@@H]21 |  | 7.65% |
| COc1ccc(Cl)cc1C(=O)NCCc1ccc(S(=O)(=O)NC(=O)NC2CCCCC2)cc1 | inactive |  |
| CCCCCOC(C)=O | inactive |  |
| CCCCC(CC)CO (stereo not given) | inactive |  |
| COc1ccc(NC(C)=O)cc1N | inactive |  |
| OC[C@H]1O[C@@](CO)(O[C@H]2O[C@H](CO)[C@@H](O)[C@H](O)[C@H]2O)[C@@H](O)[C@@H]1O | inactive |  |
| OCC(CO)(CBr)CBr | inactive |  |
| CC(C)CC(=O)CC(C)C | inactive |  |
| CCCCCCCCCCCCOCCO |  | -0.775% |
| O=C(O)[C@H](O)[C@@H](O)[C@H](O)[C@H](O)CO | inactive |  |
| CCCCCCOCCO | inactive |  |
| COc1ccc2cc([C@H](C)C(=O)O)ccc2c1 | inactive |  |
| CC(O)COCC(C)O (stereo not given) | inactive |  |
| CCCCC(CC)COC(=O)CCCCC(=O)OCC(CC)CCCC (stereo not given) | inactive |  |
| CC1=CC(=O)NS(=O)(=O)O1 | inactive |  |
| CN(C)CCCN | inactive |  |
| Nc1ccccc1[N+](=O)[O-] |  | 20% [at 95 µM] |

| SMILES | outcome | viability change, negative = cytotoxic |
| --- | --- | --- |
| CCCCCCCCCCCCCCCO | inactive |  |
| O=c1[nH]nnc2ccccc12 | inactive |  |
| C[C@H]1C[C@@H]2[C@H]([C@@H](O)C[C@@]3(C)[C@H]2CC[C@]3(O)C(=O)CO)[C@@]2(C)C=CC(=O)C=C12 | inactive |  |
| CCCSc1ccc2nc(NC(=O)OC)[nH]c2c1 | inactive |  |
| Oc1cccc2ccccc12 | inactive |  |
| CCCCCCCC(=O)OC | inactive |  |
| CN(C)CCC(c1ccc(Cl)cc1)c1ccccn1 (stereo not given) | inactive |  |
| Fc1ccc(Br)cc1 | inactive |  |
| CCCCCCCCCCCCCCO | inactive |  |
| CCCCN(CCCC)CCCC | inactive |  |
| C=C(C)C(=O)OCCOCCOCCOC(=O)C(=C)C | inactive |  |
| Cc1cnc(C(=O)NCCc2ccc(S(=O)(=O)NC(=O)NC3CCCCC3)cc2)cn1 | inactive |  |
| CC[C@H](C)C(=O)O[C@H]1C[C@@H](C)C=C2C=C[C@H](C)[C@H](CC[C@@H]3C[C@@H](O)CC(=O)O3)[C@H]21 | inactive |  |
| CCCCCC(N)=O | inactive |  |
| CCCCC(CC)COC(=O)CS (stereo not given) | inactive |  |
| Cc1cc(C)c(C)cc1C | inactive |  |
| CCc1ccc(CCOc2ccc(CC3SC(=O)NC3=O)cc2)nc1 (stereo not given) | inactive |  |
| c1ccc2c(c1)ccc1ccccc12 | inactive |  |
| CCCCCC/C(C=O)=C\c1ccccc1 | inactive |  |
| C[Si](O[Si](C)(C)C)O[Si](C)(C)C | inactive |  |
